# TDP1 cell CPT: DT40-hTDP1 cell growth loss with CPT | chicken DT40 Tdp1-/-;hTDP1 cells + 20 nM CPT, ATP luminescence, 48 h | Potency, µM (series often up to 46.2 µM), for the others: top-dose activity change, negative = growth inhibition, hits mostly inhibitors | 420,000 compounds, 12% hits | AID 686979; note: % is set by controls: 0 for no effect and ±100 for the full control effect; nearly all actives have a fitted effect of over 55% in size
#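 Chicken DT40 Tdp1-/- cells stably complemented with human TDP1 were seeded at 400 cells/well in medium containing 20 nM camptothecin, exposed to pin-transferred compounds, and grown at 37 °C for at least 48 hr. Viability was read as ATP luminescence.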
# HT1080 IDH1KD tx: HT-1080 IDH1 knockdown cell toxicity (counter line) | HT-1080 IDH1 knockdown viability, ATP luminescence, 48 h | Potency, µM (series often up to 46.1 µM), for inactives: at the highest dose activity, negative = toxicity, actives largely listed as cytotoxic | 360,000 compounds, 2% hits | AID 686971;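 note: 0% = DMSO wells and -100% = cell-free medium wells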
#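 HT-1080-IDH1KD cells (IDH1 knocked down), 750/well in RPMI with 5% FBS, treated with compound 48 h at 37 degrees C. Viability by CellTiter-Glo luminescence, normalised to DMSO and no-cell wells; concentration-response curves classed.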
# HepG2 viability: kills HepG2 cells in TGF-b inhibitor counter-screen. 410,000 compounds, 0.76% hits. Potency, µM (titrated, usually from 46.1 µM), without a hit: at the top dose activity change, negative = cytotoxicity, hits mostly cytotoxic. HepG2 CAGA-GFP viability, ATP luminescence, 18 h. AID 588856
#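 CellTiter-Glo luminescence gave cytotoxicity after 18 hours at 37 degrees C. The cells were HepG2 CAGA-GFP in 1% FBS DMEM, stimulated with 500 pg/mL TGF-beta after compound addition. %Activity was normalised to no-cell wells (complete cell-killing) and DMSO (no toxicity), and curves were fitted and classified.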
# TDP1 cell noCPT: qHTS for Inhibitors of human tyrosyl-DNA phosphodiesterase 1 (TDP1): qHTS in cells in absence of CPT; DT40 Tdp1-/- hTDP1 cells, no CPT, ATP luminescence, 48 h; Potency, µM (series often up to 46.2 µM), for inactives: at the top dose activity change, negative = growth inhibition, hits mostly inhibitors; 420,000 compounds, 15% hits; AID 686978, 2013; note: % is set by controls: 0 for no effect and ±100 for the full control effect; nearly all actives have a fitted effect of over 55% in size
#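 Stably hTDP1-transfected Tdp1-null chicken DT40 cells were treated with library compounds minus camptothecin and grown for at least 48 hr at 37 °C, after which cellular ATP was quantified by luminescence.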
# HT1080NT lethal: kills 2HG-producing HT-1080-NT fibrosarcoma cells. AID 686970. Potency, µM (highest dose often 46.1 µM), for inactives: top-dose activity, negative = less viability, usual class: cytotoxic. HT-1080-NT fibrosarcoma viability, CellTiter-Glo ATP luminescence, 48 h. 360,000 compounds, 1.6% hits;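 note: NT is the 2HG producing partner of a matched IDH1 knockdown line; 0% = DMSO-treated cells and -100% = media-only wells without cells; nearly all actives have a fitted effect of over 55% in size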
#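 Luminescent CellTiter-Glo readout after 48 hours of compound exposure at 37 degrees C defined viability of HT-1080-NT cells. Activity was normalized to DMSO wells and cell-free media wells; concentration-response curves were fitted and assigned curve classes.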
# TGFb inhibitor: inhibitors of TGF-b signaling; 410,000 compounds, 1.2% hits; Potency, µM (highest dose often 46.1 µM), inactives show top-dose activity, negative = inhibition, hits mostly inhibitors; HepG2 CAGA-GFP TGF-b/SMAD3 reporter, GFP fluorescence, 18 h; TGF-beta stimulated, 500 pg/mL final; note: % is set by controls: 0 for no effect and ±100 for the full control effect; nearly all actives have a fitted effect of over 65% in size
#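 Smad-responsive CAGA-GFP expression was quantified in HEPG2 cells exposed to compounds and 500 pg/mL final TGF-beta for 18 h at 37 degrees C; unstimulated wells defined full inhibition.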
# * marks the source's active call; other numbers are inactive results; ? = inconclusive; nt = no result shown; [ ] = dose if it differs, or a comment. This is a sample that favours compounds with a hit; in the whole collection about 17% have one here. Calls come from the whole dose curve; as a rule, active = well fitted curve in the direction sought with a large enough effect; inconclusive = small, poorly fitted or top-dose-only effect, or another doubt; inactive = no such curve, though single readings can be large; an effect the other way counts as inactive or inconclusive. Potency is the fitted concentration of half-maximal effect.
SMILES,TDP1 cell CPT,HT1080 IDH1KD tx,HepG2 viability,TDP1 cell noCPT,HT1080NT lethal,TGFb inhibitor
Cc1ccc(C)c(Nc2cc(C(=O)NCc3cccnc3)c3ccccc3n2)c1,?,-23.5%,12.2%,?,-17.6%,-3.1%
CC(C)CN(C(=O)C1CCCO1)c1c(N)n(CC(C)C)c(=O)[nH]c1=O (stereo unspecified),-15.5%,-15.1%,7.0%,0.1%,-0.1%,37.3%
CCCCc1c(C)nc2ccc(Br)cc2c1SC(N)N,-1.6%,10.7%,-1.3%,2.8%,8.0%,-3.7%
Cc1onc(-c2ccccc2Cl)c1C(=O)Oc1cccc2cccnc12,4.11µM*,23.1µM*,-29.0%,2.91µM*,-3.4%,?
COc1ccccc1CNS(=O)(=O)c1ccc(F)c(C(=O)Nc2cc(Cl)ccc2OC)c1,?,nt,-6.9%,?,nt,?
CCOc1cc(C=O)cc(Cl)c1OCC(N)=O,?,10.3%,8.8%,18.4µM*,1.7%,7.3%
COc1ccc2ccccc2c1CN1CCc2nnc(C(NS(C)(=O)=O)C(C)C)n2CC1 (stereo unspecified),?,nt,nt,-17.0%,nt,nt
COCCn1c(SCC#N)nnc1-c1ccccc1,1.1%,-3.1%,-1.1%,-12.7%,11.3%,22.0%
O=C(Nc1ccc(N2CCN(C(=O)c3ccc(Cl)cc3)CC2)cc1)c1cccs1,-25.9%,0.4%,0.2%,8.0%,-0.1%,-24.9%
CC(C)C(C(=O)Nc1nccs1)c1ccc(Cl)cc1 (stereo unspecified),?,10.3µM*,-11.9%,?,?,?
C=CCNc1nc(NC2CCN(C)CC2)c2cc(OC)c(OC)cc2n1,12.6µM*,nt,-48.8%,?,nt,?
CCc1cc(=O)oc2cc3occ(C)c3cc12,7.1%,5.4%,-19.3%,?,6.1%,-1.1%
O=C(NCC(c1cccnc1)N1CCN(Cc2ccccc2)CC1)C(=O)Nc1cccc(Cl)c1 (stereo unspecified),14.6µM*,nt,-5.0%,13µM*,nt,-8.3%
c1ccc2c(c1)CCc1ccccc1C2=C1CCNCC1,14.6µM*,-18.4%,-40.5%,13µM*,-25.2%,-22.6%
Cc1ccc(Cn2c(CNC(=O)c3cccc(C)c3)nc3ccccc32)cc1,-19.6%,nt,-10.6%,?,nt,2.0%
COc1ccc2[nH]cc(CCNC(=S)NCCc3ccccc3)c2c1,?,-16.8%,-43.3%,?,-16.0%,?
CCn1ncc(/C=N\NC(=O)c2csc3ccccc23)c1C,2.59µM*,5.17µM*,-1.9%,4.61µM*,?,-14.7%
CCCn1c(-c2cccc([N+](=O)[O-])c2)nc2c1c(=O)[nH]c(=O)n2Cc1ccccc1,20.6µM*,-4.6%,-24.7%,16.4µM*,-9.2%,0.0%
Cc1ccc2c(=O)cc(C(=O)Nc3sc4c(c3C(=O)NCc3cccnc3)CCCC4)oc2c1C,-4.2%,nt,7.6%,?,nt,-4.1%
Cc1cccc(C)c1NC(=O)C(c1ccncc1)N1CCN(CCN(C)C)CC1 (stereo unspecified),10.5%,14.2%,nt,13.6%,6.7%,nt
Cc1ccc(C)c(N2CCN(S(=O)(=O)c3cc(Br)cc4c3N(C(=O)C3CC3)CC4)CC2)c1,2.8%,nt,21.6%,-4.6%,nt,4.7%
COc1cc(/C=C2/SC(=Nc3ccc(O)cc3)NC2=O)ccc1O,1.03µM*,1.16µM*,-14.1%,0.651µM*,0.651µM*,-13.3%
CCn1c(/C(C#N)=C/c2ccccc2Cl)nc2ccccc21,?,nt,-60.3%,25.9µM*,nt,?
COc1ccc(NC(=O)/C(C#N)=C/c2ccc(Sc3nncn3C)c([N+](=O)[O-])c2)cc1,16.4µM*,?,-60.6%,25.9µM*,?,?
COc1ccccc1NC(=S)NCc1ccc2c(c1)OCO2,1.7%,6.4%,-13.2%,?,17.7%,0.0%
SMILES,TDP1 cell CPT,HT1080 IDH1KD tx,HepG2 viability,TDP1 cell noCPT,HT1080NT lethal,TGFb inhibitor
O=C(O)c1ccc(Cn2cc(/C=C\[N+](=O)[O-])c3ccccc32)o1,-4.0%,-1.8%,11.8%,-0.9%,-0.4%,7.3%
CC1CCCN(S(=O)(=O)c2cccc(C(=O)OCC(=O)N(C)Cc3c(F)cccc3Cl)c2)C1 (stereo unspecified),0.2%,21.6%,7.6%,0.8%,12.6%,-2.0%
O=C(Nc1ccc(-c2nc3ccccc3o2)c(O)c1)c1ccccc1,?,nt,5.3%,18.4µM*,nt,18.9%
COc1cccc(Cn2cc(C(=O)c3ccc(Cl)cc3)c(=O)c3ccccc32)c1,?,nt,-24.6%,?,nt,?
C=CC(C)(C)c1[nH]cnc1/C=C1\NC(=O)C(C(C)C)NC1=O (stereo unspecified),11.6µM*,-29.5%,-0.7%,16.4µM*,?,2.8%
COc1ccc(C2CC(=O)N(C)c3ccccc3S2)cc1OC (stereo unspecified),20.6µM*,1.1%,-3.5%,?,-11.7%,19.1%
COc1ccc(CNC(=O)C2CC(C)=CCC2C(=O)O)cc1 (stereo unspecified),?,11.2%,7.8%,-16.3%,11.2%,1.8%
COc1ccccc1CNc1ccc(-c2nc(C)no2)cc1[N+](=O)[O-],7.31µM*,nt,6.8%,7.31µM*,nt,-2.1%
COc1cc(NC(=O)Cn2c(=O)n(Cc3ccco3)c(=O)c3sc4ccccc4c32)cc(OC)c1,-20.8%,nt,-1.5%,-28.7%,nt,-1.2%
O=C(CCC(=O)N1CC2CCCN2c2ccccc21)NCc1ccccc1F (stereo unspecified),11.6µM*,nt,-19.0%,18.4µM*,nt,-2.2%
Cc1ccccc1-c1cc(C(=O)NCc2ccco2)n(CC2CC(c3cccnc3)=NO2)n1 (stereo unspecified),18.4µM*,?,-18.4%,20.6µM*,?,-10.1%
Fc1ccc2c(c1)Sc1ccc(Cl)cc1CC2N1CCN(CCC2OCCO2)CC1 (stereo unspecified),?,?,-35.9%,18.4µM*,?,?
CCOc1cc(C2Nc3ccccc3C(=O)N2Cc2ccco2)ccc1OCc1ccccc1Cl (stereo unspecified),10µM*,nt,-53.1%,3.55µM*,nt,?
COc1cc(C)ccc1OCc1cc(C(=O)N(C)CCCN2CCOCC2)no1,2.0%,-1.2%,-1.9%,2.8%,-1.6%,-3.7%

# Source: PubChem
